# Screening results (PubChem)
# An excerpt weighted towards active compounds, which were near 2.9% of everything screened.
# GRK2 inh: blocks RNA aptamer binding to human GRK2. P25098. inhibition of aptamer binding, % at 10 µM. actives 0.59% (n = 330,000). bead flow cytometry, FAM-aptamer displacement from GRK2;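 active = inhibition of aptamer binding above 40%, roughly 3 SD of noise, on plates passing a quality check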;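 note: median bead fluorescence of bound FAM aptamer so fluorescent compounds give negative values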
# Beta2AR agonist: activates human beta-2 adrenergic receptor causing internalization; Am2.2-beta2AR cells, FAP receptor internalization, flow cytometry; response, % (test concentration not listed); actives 0.43% (n = 340,000); AID 504454;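 active = response above a set limit, near 3 SD of response in nonfluorescent compounds, cut at about 42% in these data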
# NadD inh: NadD (S. aureus) enzyme inhibition | purified NadD enzyme, colorimetric absorbance read-out | inhibition, % at 20 µM | actives 0.78% (n = 360,000) | AID 602399; in the data active = inhibition above about 26%
# Exocytosis inh: blocks lytic granule exocytosis | inhibition, % at 10 µM | actives 0.66% (n = 360,000) | TALL-104 LAMP-1 surface exposure, flow cytometry; cells stimulated with thapsigargin and PMA | AID 651702;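 active = inhibition above about 55%, limit read from the data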
# PP1 inh: PP1-alpha (human) inhibition in PP5 counter-screen. purified PP1alpha, OMFP fluorescence. inhibition, % at 6.7 µM. actives 0.9% (n = 320,000). AID 2235;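 active = inhibition above the mean inhibition of all tested compounds plus 3 SD, computed separately for each screening campaign, cut at about 15% in these data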
# Target sequence (P62136 whole entry, looked up): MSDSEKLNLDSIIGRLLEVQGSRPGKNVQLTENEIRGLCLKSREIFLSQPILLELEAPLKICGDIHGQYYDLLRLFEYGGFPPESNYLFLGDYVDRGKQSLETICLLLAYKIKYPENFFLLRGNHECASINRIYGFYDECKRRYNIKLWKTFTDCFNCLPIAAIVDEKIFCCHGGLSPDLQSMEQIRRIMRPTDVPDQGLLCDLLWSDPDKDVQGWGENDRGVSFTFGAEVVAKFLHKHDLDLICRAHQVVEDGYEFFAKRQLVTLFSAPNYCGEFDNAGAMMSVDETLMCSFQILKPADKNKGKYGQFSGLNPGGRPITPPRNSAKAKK
# PP1 inh confirm: confirmation of human PP1 phosphatase inhibitors; shares compounds with PP1 inh; purified PP1alpha, OMFP substrate fluorescence; inhibition, % at 6.7 µM; actives 52% (n = 1,900); AID 2358;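 active = mean PP1 inhibition above a set limit taken from the earlier primary screen, cut at about 15% in these data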
# PP5 counter: PP5 phosphatase inhibition, counter-screen for PP1 inhibitors; inhibition, % at 6.7 µM; shares compounds with PP1 inh; AID 2360; purified PP5c, OMFP fluorescence; actives 4% (n = 1,900);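 active = mean PP5 inhibition over triplicate wells above about 9.5% taken from the earlier PP1 screen, limit read from the data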
# The depositor's hits bear a star; · = not tested or not shown; ! = not confirmed by another sample.
SMILES,GRK2 inh,Beta2AR agonist,NadD inh,Exocytosis inh,PP1 inh,PP1 inh confirm,PP5 counter
CS(=O)(=O)N(CC(=O)Nc1cccc(Cl)c1Cl)c1ccccc1,1,10,1,0,5,·,·
NC(=O)CC(NC(=O)Cc1ccc(Br)cc1)c1ccc(N2CCC(Cc3ccccc3)CC2)c([N+](=O)[O-])c1 (configuration not stated),1,9,6,36,23*,10,-6
Cc1ccc(F)c(S(=O)(=O)NC(=O)C2(C)CCN2C(=O)Cc2ccc(-c3ccccc3)cc2)c1 (configuration not stated),·,·,2,-8,·,·,·
O=c1c2ccccc2nnn1CSc1ccc2ccccc2n1,0,-1,-2,0,0,·,·
Cc1ccc(-c2sc(C(=O)NN)c(C)c2C#N)cc1,3,-6,6,-10,-1,·,·
Cc1ccc(Cl)cc1NC(=O)CN1CCN(S(=O)(=O)N2CCC(C)CC2)CC1,0,29,-2,5,5,·,·
CCS(=O)(=O)N1CCC(C(=O)NCc2cccc(OC)c2)CC1,2,7,4,-3,-1,·,·
CCOC(CNC(=O)C(=O)Nc1cc2c3c(c1)CCC(=O)N3CCC2)OCC,0,-1,3,2,-1,·,·
c1ccc(-c2sc3ccccc3c2-c2ccc(OCCN3CCOCC3)cc2)cc1,2,-4,-6,-3,·,·,·
CC(/C=C1\SC(=S)N(NC(=O)c2ccncc2)C1=O)=C\c1ccccc1,1,-2,20,8,-2,·,·
COc1cccc(-n2nnc3c(=O)n(Cc4ccc(F)cc4)cnc32)c1,0,10,-3,-2,40*,-2,-1
CCOC(=O)c1sc(N2C(=O)C(O)=C(C(=O)c3ccco3)C2c2ccc([N+](=O)[O-])cc2)nc1C (configuration not stated),2,5,22,-2,41*,36*,2
CN(C(=O)c1cccc(NC(=O)Cc2ccc(NC(=O)C3CCN(C(=O)C4CCCCC4)CC3)cc2)c1)C1CCCCC1,·,1,9,-3,·,·,·
CCOC(=O)c1[nH]nc(C(=O)c2ccc(Br)cc2)c1O,0,5,2,1,31*,30*,-3
O=C(NCCC1=CCCCC1)c1ccc(-n2cncn2)c([N+](=O)[O-])c1,5,15,-5,16,-8,·,·
N#Cc1c(-c2ccco2)cc(-c2cccnc2)nc1N,1,10,17,1,28*,6,1
COc1cc(OC)nc(NC(=O)CS(=O)(=O)c2ccccc2)n1,0,1,-4,-3,30*,-3,-1
COC(=O)c1ccc(CSc2nc3sc4c(c3c(=O)n2C)CCCC4)o1,1,8,-6,4,-1,·,·
Cc1ccccc1Nc1c(-c2ccccn2)nc2ccccn12,0,-6,-5,1,34*,12,2
COc1ccc(-c2cc(C(F)(F)F)c(C#N)c(SCC(=O)O)n2)cc1OC,4,·,·,·,-1,·,·
CCCCC(=O)NC(c1ccc(N(C)C)cc1)c1ccc2cccnc2c1O (configuration not stated),0,5,6,14,29*,21*,-4
CCOC(=O)C1=C(N)n2c(s/c(=C\c3ccco3)c2=O)=C(C(=O)OCC)C1c1ccco1 (configuration not stated),0,23,21,2,-6,·,·
CCCCCCCC/C=C\CCCCCCCC(=O)NCCc1ccc(O)c(O)c1,0,34,-1,6,16*,8,2
COc1cc([N+](=O)[O-])cc(/C=N/NC(=O)CSc2ccccn2)c1O,1,-7,-2,-2,21*,24*,-6
Cc1cccc(NC(=O)C(=O)NNC(=O)c2ccc(C(C)(C)C)cc2)c1,6,3,5,-21,21*,10,-1
